Values joined by “and” are separate entries in the source; they are usually repeats but may differ in a detail not shown here. Equal values may be shown once. The source holds several records for some structures; these can differ, active in one and inactive in another. Active and inactive are the calls of the source. Rule for the calls: active = hit-call score of the fitted dose curve at least 0.9, where 1 is the maximum; inactive = score below 0.9.
read-out: Tissue Factor, F3 (gene 2152); assay: BSK_LPS_TissueFactor: BioMAP Diversity Plus: LPS Assay for Tissue Factor Biomarker Activity (AID 2283084); conditions: primary human HUVEC with PBMC; actives raise or lower the signal
Method: BSK_LPS is a cell-based, multiplexed-readout assay that uses umbilical vein endothelium and peripheral blood mononuclear cells, a human vascular primary cell co-culture, with measurements taken at 24 hours after chemical dosing in a 96-well plate.BSK_LPS_TissueFactor is an assay component measured in the BSK_LPS assay. It measures CD142 Tissue Factor antibody related to regulation of gene expression using ELISA technology.Data from the assay component BSK_LPS_TissueFactor was analyzed into 1 assay endpoint. This assay endpoint, BSK_LPS_TissueFactor, was analyzed with bidirectional fitting relative to DMSO as the negative control and baseline of activity. Using a type of binding reporter, gain or loss-of-signal activity can be used to understand changes in the signaling as they relate to the gene F3. Furthermore, this assay endpoint can be referred to as a primary readout, because this assay has produced multiple assay endpoints where this one serves a signaling function. To generalize the intended target to other relatable targets, this assay endpoint is annotated to the cytokine intended target family, where the subfamily is coagulation factor.
The levels of cell surface (or secreted, indicated by the prefix "s") biomarker endpoints were measured by ELISA. Overt cytotoxicity to cells in confluent adherent cultures (all systems other than the BT system) was assessed by measuring total protein levels using sulforhodamine B (SRB) staining in parallel cultures at the time of biomarker measurements, indicated as SRB endpoints. For proliferation assays for adherent cell types, individual cell types are cultured at sub-confluence and relative cell numbers quantified by SRB staining at time points optimized for each system (48 h: 3C and CASM3C systems; 72 h: BT and HDF3CGF systems; 96 h: SAg system). SRB was performed by staining cells with 0.1% SRB after fixation with 10% TCA and reading wells at 560 nm.Viability and proliferation of PBMC (T cells) was quantified by Alamar Blue reduction for the SAg and BT systems. For PBMC viability (referred to as PBMC Cytotoxicity within the assay endpoint names), cells were plated (75,000/well in a 96-well plate) and then chemical samples added for 1 h before addition of activators, SEB and TSST-1 (20 ng/mL final concentration each). Cells were incubated for 90 h. Then, Alamar Blue (20 uL/well) (Invitrogen, Cat DAL1100) was added for 6 h, and the plates were read with a fluorescence microplate reader at 546/580 nm (excitation/emission). For PBMC proliferation, cells were plated and activated as above but incubated for only 16 h prior to addition of Alamar Blue. Plates were read after 6 h.

Structure (SMILES)	outcome	AC50
O=C(N[C@H]1CN2CCC1CC2)c1cc2ccoc2cn1	inactive	–
CC(C)(c1ccccc1)c1ccc(O)cc1	–	32.2 µM (active)
Clc1ccc(C(Cl)(Cl)Cl)cc1	inactive	–
C[C@]12CCC(=O)C=C1CC[C@@H]1[C@@H]2CC[C@@]2(C)[C@H]1CC[C@]2(C)O	inactive	–
CCOP(=S)(OCC)SCSC(C)(C)C	inactive	–
C[C@]12CCC(=O)C=C1CC[C@@H]1[C@@H]2CC[C@]2(C)C(=O)CC[C@@H]12	inactive	–
O=C(O)C(F)(F)C(F)(F)C(F)(F)C(F)(F)C(F)(F)F	inactive	–
ClC1=C(Cl)[C@]2(Cl)[C@@H]3[C@@H]4C[C@@H]([C@H]5O[C@@H]45)[C@@H]3[C@@]1(Cl)C2(Cl)Cl	inactive	–
Oc1ccc(C(c2ccc(O)cc2)(C(F)(F)F)C(F)(F)F)cc1	–	37.9 µM (active)
ClC1=C(Cl)[C@]2(Cl)[C@@H]3[C@@H](Cl)[C@H]4O[C@H]4[C@@H]3C1(Cl)C2(Cl)Cl	inactive	–
O=C(O)C(F)(F)C(F)(F)C(F)(F)C(F)(F)C(F)(F)C(F)(F)C(F)(F)C(F)(F)C(F)(F)F	inactive	45.6 µM (active) and 50.6 µM (active)
Cc1ccc(O)c(C)c1	inactive	–
O=C(NC(=O)c1cc(F)c(F)cc1Cl)Nc1cc(F)ccc1N1CCC(C(=O)O)CC1	inactive	–
c1ccc(-c2ccccc2)cc1	inactive	–
Cc1cc(O)ccc1Cl	inactive	–
O=NN(c1ccccc1)c1ccccc1	inactive	–
Cc1cc2c3c(c1)C(c1ccccc1)=N[C@@H](NC(=O)c1ccncc1)C(=O)N3CC2	inactive	–
Clc1ccc(C(c2ccccc2Cl)C(Cl)(Cl)Cl)cc1 (stereo not given)	–	23.4 µM (active)
CCOC(=O)C(O)(c1ccc(Cl)cc1)c1ccc(Cl)cc1	–	34 µM (active)

Structure (SMILES)	outcome	AC50
CCCCCCCCOC(=O)c1ccccc1C(=O)OCCCCCCCC	inactive	–
O=C(NC(=O)c1c(F)cccc1F)Nc1cc(Cl)c(OC(F)(F)C(F)F)c(Cl)c1	inactive	–
C=CC(N)=O	inactive	–
Clc1ccc(Cl)cc1	inactive	–
CCC(C)(c1ccc(O)cc1)c1ccc(O)cc1	inactive	–
O=C(O)C(F)(F)C(F)(F)C(F)(F)C(F)(F)C(F)(F)C(F)(F)C(F)(F)C(F)(F)F	inactive	–
CCOCCOC(C)=O	inactive	–
Oc1c(Cl)c(Cl)c(Cl)c(Cl)c1Cl	inactive	32.4 µM (active)
O=S(=O)(O)C(F)(F)C(F)(F)C(F)(F)C(F)(F)C(F)(F)C(F)(F)F	inactive	–
O=S(=O)(O)C(F)(F)C(F)(F)C(F)(F)C(F)(F)F	inactive	–
CCCCCCCCCC[N+](C)(C)CCCCCCCCCC	–	4.31 µM (active)
NS(=O)(=O)C(F)(F)C(F)(F)C(F)(F)C(F)(F)C(F)(F)C(F)(F)C(F)(F)C(F)(F)F	inactive	44.6 µM (active)
CC(C)C(=O)OCC(C)(C)C(OC(=O)C(C)C)C(C)C (stereo not given)	inactive	–
Cc1cc(-c2ccc(N)c(C)c2)ccc1N	inactive	–
COS(=O)(=O)OC	inactive	–
CC1=C2C[C@H]3[C@@H](CC=C4C[C@@H](O)CC[C@@]43C)[C@@H]2CC[C@]12O[C@@H]1C[C@H](C)CN[C@H]1[C@H]2C	inactive	–
Nc1ccc(-c2ccc(N)cc2)cc1	inactive	–
CCC(C)(CC)c1cc(NC(=O)c2c(OC)cccc2OC)on1	inactive	–
